This is one part of a sample in which hits are shown more often than they occur.
TNAP act DEA: human TNAP activation, intermediate phosphate acceptor. activation factor at 20 µM. purified TNAP, CDP-star luminescence, 100 mM DEA, 30 min; stronger effect = higher value; scale: 0 levamisole-inhibited, 1 vehicle-only enzyme. P05186. 64,000 tested, under 10 active;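 active = activation factor of at least 2 at 20 µM, relative to controls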
Target sequence (P05186 whole entry, looked up): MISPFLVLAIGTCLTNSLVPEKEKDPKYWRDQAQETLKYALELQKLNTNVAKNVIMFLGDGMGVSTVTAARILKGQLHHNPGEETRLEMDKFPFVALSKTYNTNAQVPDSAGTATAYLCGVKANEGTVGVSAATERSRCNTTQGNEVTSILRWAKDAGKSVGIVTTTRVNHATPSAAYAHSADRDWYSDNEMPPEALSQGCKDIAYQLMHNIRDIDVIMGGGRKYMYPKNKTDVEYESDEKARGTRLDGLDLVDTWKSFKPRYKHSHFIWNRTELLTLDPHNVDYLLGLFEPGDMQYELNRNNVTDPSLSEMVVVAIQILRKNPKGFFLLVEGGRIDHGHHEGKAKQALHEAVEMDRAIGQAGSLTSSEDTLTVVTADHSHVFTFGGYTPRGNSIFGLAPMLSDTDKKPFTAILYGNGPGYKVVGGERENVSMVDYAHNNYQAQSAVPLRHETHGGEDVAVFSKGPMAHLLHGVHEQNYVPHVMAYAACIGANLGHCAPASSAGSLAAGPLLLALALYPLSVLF
Calb biofilm kill: kills Candida albicans biofilms. C. albicans biofilm + clotrimazole, Alamar Blue. inhibition, % at 6 µM. 85,000 compounds, 0.14% hits. AID 834;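 active = inhibition above 20%; inactive = inhibition below 20%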;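 also: preformed 24 hr biofilms exposed to compound for 48 hr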
HePTP inh: blocks human HePTP tyrosine phosphatase; P35236; recombinant HePTP phosphatase activity, OD absorbance; inhibition, % at 20 µM; 110,000 compounds, 0.64% hits; in the data active = inhibition above about 50%
hDAT+cocaine: modulates human dopamine transporter uptake under cocaine; B-score at 10 µM; AID 449768; LLC-PK1 hDAT cells, [14C]-dopamine uptake with cocaine IC80; actives deviate in either direction; 110,000 compounds, 1.3% hits;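 active = Z score or B-score, a plate-position-corrected score, falls beyond the plate's 99.7% confidence bounds, in either direction; inactive = both scores lie inside the 99.7% bounds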
D1 mod: D1 dopamine receptor (human) allosteric modulation; P21728; HEK293 D1, CRE-luciferase, dopamine EC30 potentiation; actives deviate in either direction; B-score at 10 µM; 58,000 compounds, 5.9% hits; AID 641;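 active = luminescence count or its row- and column-corrected plate score outside the 99.7% band of the plate's sample wells, on either side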
PLAP act: human PLAP activation | purified PLAP enzyme, luminescent substrate read-out; stronger effect = higher value | activation fold at 20 µM | 96,000 compounds, 1.2% hits | AID 696; in the data active = activation fold above about 2
D1 mod confirm: confirmation of human D1 dopamine receptor allosteric modulators | 2,200 compounds, 88% hits | AID 642 | shares compounds with D1 mod | HEK293 D1 CRE-luciferase, dopamine EC30 potentiation; stronger effect = higher value | luminescence at 10 µM;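 active = luminescence in either of two replicates above the same-plate mean plus 3 SD of the low-dose dopamine control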
D1 no dopamine: D1 (human) signaling in absence of dopamine | shares compounds with D1 mod | HEK293 D1 CRE-luciferase, luminescence, no dopamine; stronger effect = higher value | luminescence at 10 µM | 1,900 compounds, 0.8% hits; in the data active = luminescence above about 3900
Isoprot counter: isoproterenol response counter-screen activity for D1 modulators. shares compounds with D1 mod. HEK293 D1 CRE-luciferase, isoproterenol EC30 counter-screen; stronger effect = higher value. luminescence at 10 µM. 2,200 compounds, 63% hits. AID 647;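 active = luminescence in either replicate above plate mean of wells with a partly effective reference agonist dose plus 3 SD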;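 also: isoproterenol raises cAMP through native beta-adrenoceptor Gs so signal bypasses D1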
A number is an active result.

How did O=[N+]([O-])c1cccc(CN2CCN(S(=O)(=O)c3ccccc3)CC2)c1 do in these assays?
HePTP inh: inactive

Results for Cc1n[nH]c(C)c1CCCCCOc1ccc([N+](=O)[O-])cc1 ?
HePTP inh: inactive

What do the screens show for `Cc1nc(NCC2CCCO2)c2oc3ccccc3c2n1` (stereo not drawn)?
TNAP act DEA: inactive; Calb biofilm kill: inactive; HePTP inh: inactive; hDAT+cocaine: inactive; PLAP act: inactive

Results for CCC1(C)Cc2c(C#N)c(N)sc(=S)c2CO1 (stereo not drawn) ?
TNAP act DEA: inactive; Calb biofilm kill: inactive; HePTP inh: inactive; hDAT+cocaine: inactive; D1 mod: 20; PLAP act: inactive; D1 mod confirm: 18368; D1 no dopamine: inactive; Isoprot counter: 3980

Results for CCOC(=O)c1[nH]c(C)c(C(=O)OCc2c(C)noc2C)c1C ?
TNAP act DEA: inactive; Calb biofilm kill: inactive; HePTP inh: inactive; hDAT+cocaine: inactive; D1 mod: 5.1; PLAP act: inactive; D1 mod confirm: 7568; D1 no dopamine: inactive; Isoprot counter: 3380

What do the screens show for `O=C(COc1ccccc1)NCc1nnc(SCC(=O)Nc2nccs2)n1-c1ccccc1`?
TNAP act DEA: inactive; Calb biofilm kill: inactive; HePTP inh: inactive; hDAT+cocaine: inactive; D1 mod: 3.9; PLAP act: inactive; D1 mod confirm: inactive; D1 no dopamine: inactive; Isoprot counter: inactive

What do the screens show for `CCOC(=O)c1cc(CN2CCOCC2)oc1-c1ccccc1`?
TNAP act DEA: inactive; Calb biofilm kill: inactive; HePTP inh: inactive; hDAT+cocaine: inactive; D1 mod: 4; PLAP act: inactive; D1 mod confirm: 12300; D1 no dopamine: inactive; Isoprot counter: 3124

Results for CCOC(=O)c1c(NC(=O)c2ccccc2OC)sc(C(=O)N2CCCCC2)c1C ?
HePTP inh: inactive

What do the screens show for `COc1ccc(/C=N/NC(=O)c2cccc([N+](=O)[O-])c2)cc1OC(=O)c1ccccc1`?
hDAT+cocaine: inactive; PLAP act: inactive

Results for CCOc1nc(-c2ccncc2)nc2ccccc12 ?
TNAP act DEA: inactive; Calb biofilm kill: inactive; HePTP inh: inactive; hDAT+cocaine: inactive; D1 mod: 13; D1 mod confirm: 14136; D1 no dopamine: inactive; Isoprot counter: 4324

Results for COc1ccc(-c2cc(C(F)(F)F)nc(SCC(=O)N3CC(C)OC(C)C3)n2)cc1OC (stereo not drawn) ?
TNAP act DEA: inactive; HePTP inh: inactive; hDAT+cocaine: inactive; D1 mod: 6.2; D1 mod confirm: 18852; D1 no dopamine: inactive; Isoprot counter: 5964

Results for O=C(OCCN1C(=O)c2ccccc2C1=O)c1cc(S(=O)(=O)N2CCOCC2)ccc1F ?
TNAP act DEA: inactive; Calb biofilm kill: inactive; HePTP inh: inactive; hDAT+cocaine: inactive; D1 mod: 12; PLAP act: inactive; D1 mod confirm: 9428; D1 no dopamine: inactive; Isoprot counter: 5568

What do the screens show for `CCOc1ccc(OCC)c(NC(=O)CC2Oc3ccc(C)cc3NC2=O)c1` (stereo not drawn)?
TNAP act DEA: inactive; Calb biofilm kill: inactive; HePTP inh: inactive; hDAT+cocaine: inactive; D1 mod: 2.7; PLAP act: inactive; D1 mod confirm: inactive; D1 no dopamine: inactive; Isoprot counter: inactive

What do the screens show for `Clc1ccc(Cn2ncc3c(N4CCCC4)ncnc32)cc1`?
TNAP act DEA: inactive; Calb biofilm kill: inactive; HePTP inh: inactive; hDAT+cocaine: inactive; D1 mod: 4.7; PLAP act: inactive; D1 mod confirm: 13228; D1 no dopamine: inactive; Isoprot counter: 5324

What do the screens show for `Cc1cccc(NC(=O)Cn2c(=O)n(Cc3ccco3)c(=N)c3c4c(sc32)COC(C)(C)C4)c1`?
TNAP act DEA: inactive; Calb biofilm kill: inactive; HePTP inh: inactive; hDAT+cocaine: inactive; D1 mod: 8.94; PLAP act: inactive; D1 mod confirm: 6860; D1 no dopamine: inactive; Isoprot counter: 3256

How did COc1ccc(NC(=O)c2sc(SC)nc2N)cc1 do in these assays?
TNAP act DEA: inactive; Calb biofilm kill: inactive; HePTP inh: inactive; hDAT+cocaine: inactive; D1 mod: 15; PLAP act: inactive; D1 mod confirm: 19600; D1 no dopamine: inactive; Isoprot counter: 4944

How did CCC(C)n1cnc2c(c1=O)c1nc3ccccc3nc1n2Cc1ccc2c(c1)OCO2 (stereo not drawn) do in these assays?
TNAP act DEA: inactive; Calb biofilm kill: inactive; HePTP inh: inactive; hDAT+cocaine: 4.12; D1 mod: 9.83; PLAP act: inactive; D1 mod confirm: 14800; D1 no dopamine: inactive; Isoprot counter: 4852

Results for COc1ccccc1C1C(C(C)=O)=C(O)C(=O)N1CCN(C)C (stereo not drawn) ?
HePTP inh: inactive

What do the screens show for `Cc1ccc(Cn2ncc3c(N4CCCC4)ncnc32)cc1`?
TNAP act DEA: inactive; Calb biofilm kill: inactive; HePTP inh: inactive; hDAT+cocaine: inactive; D1 mod: 2.7; PLAP act: inactive; D1 mod confirm: 10768; D1 no dopamine: inactive; Isoprot counter: 3888

How did COC(=O)c1ccccc1NC(=O)C1CCCC1 do in these assays?
TNAP act DEA: inactive; Calb biofilm kill: inactive; HePTP inh: inactive; hDAT+cocaine: inactive; D1 mod: 6.6; PLAP act: inactive; D1 mod confirm: 9916; D1 no dopamine: inactive; Isoprot counter: 3600

What do the screens show for `CCOC(=O)C1CCN(C(=O)CN(c2ccc(OC)c(OC)c2)S(=O)(=O)c2ccccc2)CC1`?
TNAP act DEA: inactive; Calb biofilm kill: inactive; HePTP inh: inactive; hDAT+cocaine: inactive; D1 mod: inactive; PLAP act: inactive

Results for O=C(CSc1nnnn1-c1ccccc1)c1ccc2c(c1)Cc1ccccc1-2 ?
HePTP inh: inactive

Results for Cc1ccc(C(=O)O)cc1S(=O)(=O)N1CCOCC1 ?
TNAP act DEA: inactive; Calb biofilm kill: inactive; HePTP inh: inactive; hDAT+cocaine: inactive; D1 mod: inactive; PLAP act: inactive

Results for CCN(CC)c1ccc(C2NC(=O)NC(C)=C2C(=O)OCCOc2ccccc2)cc1 (stereo not drawn) ?
HePTP inh: inactive

Results for Cc1ccc(-c2ccc(/C=N/n3cnnc3)o2)cc1Cl ?
TNAP act DEA: inactive; Calb biofilm kill: inactive; HePTP inh: inactive; hDAT+cocaine: inactive; D1 mod: inactive; PLAP act: inactive

Results for CCCc1cc(=O)[nH]c(Nc2ccc(O)cc2)n1 ?
Calb biofilm kill: inactive; hDAT+cocaine: inactive; PLAP act: inactive

Results for CCN(CC(=O)NC1CCCCCC1)S(=O)(=O)c1ccccc1 ?
TNAP act DEA: inactive; Calb biofilm kill: inactive; HePTP inh: inactive; hDAT+cocaine: inactive; D1 mod: 6.7; PLAP act: inactive; D1 mod confirm: inactive; D1 no dopamine: inactive; Isoprot counter: inactive

Screening results as filed in PubChem.
